An excerpt weighted towards active compounds, which were near 2.4% of everything screened.
Pol iota inh: qHTS for Inhibitors of Polymerase Iota; DNA polymerase iota (Homo sapiens), Q9UNA4; Pol iota fluorescent replication assay, 10 min; Potency, µM (top dose mostly 115 µM), without a hit: at the highest dose activity, negative = inhibition, actives largely listed as inhibitors; actives 1% (n = 390,000); further: potency means the concentration at half of the fitted maximal effect
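Fluorescent replication assay read twice, at 0 min and 10 min after adding 50 nM (final) substrate. Enzyme (10 nM) and compounds were first incubated 15 min at room temperature; enzyme-free buffer wells were negative controls.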
Pol kappa inh-1: qHTS for Inhibitors of Polymerase Kappa | actives 0.53% (n = 400,000) | purified Pol kappa, fluorescent DNA synthesis assay, 10 min | DNA polymerase kappa (Homo sapiens), Q9UBT6 | Potency, µM (highest dose often 107 µM), without a hit: top-dose activity, negative = inhibition, hits mostly inhibitors; further: potency means the concentration at half of the fitted maximal effect; on the % scale 0 is the no-effect control and ±100 the full control effect
Target sequence (Q9UBT6 whole entry, looked up): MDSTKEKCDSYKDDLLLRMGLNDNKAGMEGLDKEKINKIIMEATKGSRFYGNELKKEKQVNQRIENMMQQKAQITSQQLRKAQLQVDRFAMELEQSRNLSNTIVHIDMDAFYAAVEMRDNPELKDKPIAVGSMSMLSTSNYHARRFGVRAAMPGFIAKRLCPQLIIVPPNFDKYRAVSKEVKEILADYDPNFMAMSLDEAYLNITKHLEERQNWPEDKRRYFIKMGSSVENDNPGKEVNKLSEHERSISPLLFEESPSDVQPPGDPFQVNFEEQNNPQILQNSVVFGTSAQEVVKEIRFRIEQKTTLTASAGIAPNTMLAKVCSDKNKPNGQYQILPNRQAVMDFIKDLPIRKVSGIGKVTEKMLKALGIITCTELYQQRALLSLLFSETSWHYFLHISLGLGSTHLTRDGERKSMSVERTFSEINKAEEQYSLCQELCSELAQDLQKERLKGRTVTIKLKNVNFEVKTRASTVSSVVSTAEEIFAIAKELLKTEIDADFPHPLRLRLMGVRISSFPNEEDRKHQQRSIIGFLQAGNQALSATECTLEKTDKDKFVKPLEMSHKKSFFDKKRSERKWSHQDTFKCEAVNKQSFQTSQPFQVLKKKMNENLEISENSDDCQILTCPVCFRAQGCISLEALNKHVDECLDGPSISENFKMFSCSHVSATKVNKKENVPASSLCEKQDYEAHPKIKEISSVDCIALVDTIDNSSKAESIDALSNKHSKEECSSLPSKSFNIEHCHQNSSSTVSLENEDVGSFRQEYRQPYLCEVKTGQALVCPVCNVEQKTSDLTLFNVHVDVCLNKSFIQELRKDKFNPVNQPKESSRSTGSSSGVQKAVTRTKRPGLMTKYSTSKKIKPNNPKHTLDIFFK
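Fluorescent qHTS in 1536-well format: enzyme (10 nM) and compound sat 15 min at room temperature before 50 nM substrate (final) was added. Signal taken at 0 and 10 min; no-enzyme buffer wells were negative controls.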
POLB inh: qHTS Assay for Inhibitors of DNA Polymerase Beta; P06746; Pol beta primer extension/strand displacement, fluorescence kinetic; Potency, µM (highest dose often 114 µM), inactives show at the highest dose activity change, negative = inhibition, hits mostly inhibitors; actives 1.3% (n = 340,000); AID 485314, 2010; further: potency means the concentration at half of the fitted maximal effect; on the % scale 0 is the no-effect control and ±100 the full control effect
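Preincubation: enzyme (10 nM) with compound, 15 min, RT. Reaction: substrate added to 50 nM final. Reads: 0 and 10 min. Analysis: normalized, Hill fit.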
APE1 inh: qHTS Assay for Inhibitors of the Human Apurinic/apyrimidinic Endonuclease 1 (APE1) | DNA repair nuclease/redox regulator APEX1 (Homo sapiens), P27695 | recombinant APE1, TAMRA/BHQ-2 abasic DNA cleavage fluorescence | Potency, µM (top dose mostly 65.8 µM), for inactives: top-dose activity change, negative = inhibition, hits mostly inhibitors | actives 0.35% (n = 350,000) | AID 2517, 2012;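 further: potency means the concentration at half of the fitted maximal effect; plate controls were vehicle for no effect and reference inhibitor for full effect; nearly all actives have a fitted effect of over 55% in size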
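Substrate: short duplex with […] THF abasic site, 5'-TAMRA and 3'-BHQ-2, 50 nM final. APE1 at 0.75 nM, preincubated 15 min RT with compound. Fluorescence increase from first to third read measured activity.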
GLS inhibitor: qHTS for Inhibitors of Glutaminase (GLS) | actives 0.21% (n = 410,000) | Glutaminase kidney isoform, mitochondrial (Homo sapiens), O94925 | Potency, µM (titrated, usually from 45.5 µM), without a hit: at the highest dose activity change, negative = inhibition, hits mostly inhibitors | GLS enzymatic activity, qHTS titration | AID 624170, 2012; further: potency means the concentration at half of the fitted maximal effect; on the % scale 0 is the no-effect control and ±100 the full control effect
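Two-point fluorescence kinetic (t0, 30 min RT) for hKGA; glutamate detected via glutamate oxidase–HRP–Amplex Red. Substrate: 1 mM L-glutamine solution; buffer 45 mM KH2PO4, pH 8.2.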
Pol eta inh-1: qHTS for Inhibitors of Polymerase Eta | actives 1.2% (n = 390,000) | Potency, µM (doses to about 114 µM), for inactives: at the highest dose activity change, negative = inhibition, most hits filed as inhibitors | AID 588591, 2011 | recombinant Pol eta, fluorescent DNA replication assay; further: potency means the concentration at half of the fitted maximal effect; on the % scale 0 is the no-effect control and ±100 the full control effect
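Pol eta at 10 nM preincubated with compounds 15 min at room temperature; reaction started with fluorescent substrate (50 nM final) and read kinetically at 0 and 10 min.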
TbPGK inh: qHTS for inhibitors of Phosphogylcerate Kinase: Hit Validation Screen; shares compounds with Pol kappa inh-1; TbPGK coupled GAPDH assay, Kinase-Glo luminescence; Potency, µM (highest dose often 57.5 µM), for the others: at the highest dose activity change, negative = inhibition, most hits filed as inhibitors; actives 79% (n = 500); AID 686980, 2013; further: potency means the concentration at half of the fitted maximal effect; on the % scale 0 is the no-effect control and ±100 the full control effect; nearly all actives have a fitted effect of over 65% in size
Pol iota confirm: qHTS for Inhibitors of Polymerase Iota: Confirmatory Assay for Cherry-picked Compounds | shares compounds with Pol kappa inh-1 | Pol iota primer extension, TAMRA/BHQ fluorescence | Potency, µM, hits mostly inhibitors | actives 77% (n = 1,500) | AID 720496, 2013; further: potency means the concentration at half of the fitted maximal effect
GALK inh confirm: Confirmation Assay for Inhibitors of Human Galactokinase (GALK) | Potency, µM (doses to about 115 µM), inactives show at the highest dose activity, negative = inhibition, hits mostly inhibitors | purified GALK, Kinase-Glo ATP depletion luminescence | shares compounds with Pol eta inh-1 | actives 70% (n = 150)
Redox cycling: Confirmatory Assay for Inhibitors of Human Galactokinase (GALK): Phenol-HRP redox assay counterscreen; shares compounds with Pol eta inh-1; Phenol red-HRP H2O2 redox cycling, absorbance 600 nm; Potency, µM (doses to about 115 µM), for inactives: top-dose activity change, negative = H2O2 signal, usual class: inhibitors; actives 40% (n = 150); AID 2035, 2009
HEK293 tox: Secondary Assay for Inhibitors of Human Galactokinase (GALK): HEK-293 Cell Viability Assay; actives 10% (n = 170); HEK-293 viability, ATP luminescence (CellTiter-Glo), 24/48 h; shares compounds with Pol eta inh-1; Potency, µM (doses to about 46.1 µM), without a hit: top-dose activity change, negative = cytotoxicity, actives largely listed as inhibitors; further: potency means the concentration at half of the fitted maximal effect; on the % scale 0 is the no-effect control and ±100 the full control effect
Pol kappa inh-2: qHTS for Inhibitors of Polymerase Kappa: Confirmatory Assay for Cherry-picked Compounds; Potency, µM, usual class: inhibitors; shares compounds with Pol eta inh-1; purified Pol-kappa, fluorescent strand-displacement substrate; actives 76% (n = 920); further: potency means the concentration at half of the fitted maximal effect
Pol eta inh-2: qHTS for Inhibitors of Polymerase Eta: Confirmatory Assay for Cherry-picked Compounds; shares compounds with Pol eta inh-1; Pol eta primer extension, TAMRA/BHQ fluorescence, 10 min; Potency, µM, actives largely listed as inhibitors; actives 64% (n = 2,600); further: potency means the concentration at half of the fitted maximal effect
Numbers without * were called inactive; ? = inconclusive; / = not tested or not shown; [ ] = dose if it differs, or a comment. The call rests on the fitted dose curve; in most records, active means well fitted curve in the direction sought with a large enough effect; inconclusive means small, poorly fitted or top-dose-only effect, or another doubt; inactive means no such curve, though single readings can be large; an effect the other way counts as inactive or inconclusive.

SMILES | Pol iota inh | Pol kappa inh-1 | POLB inh | APE1 inh | GLS inhibitor | Pol eta inh-1 | Pol iota confirm | Pol eta inh-2 | others
CCOc1ccc(NC(=O)/C=C/c2ccccc2)c([N+](=O)[O-])c1 | -6% | 0% | -25% | 4% | 13% | -15% | / | /
COC(=O)c1c(C)cc(OC)cc1O | / | -9%[60.1 µM] | / | -8% | / | / | / | /
O=C(CSc1n[nH]c(=O)[nH]c1=O)Nc1ccc2c(c1)C(=O)c1ccccc1C2=O | ? | -42% | 2.8µM* | ? | 52% | 8.9µM* | 27* | 19* | TbPGK inh=3.3µM*;Pol kappa inh-2=24*
Cc1ccnc2nc(C(=O)Nc3nc(-c4ccccn4)cs3)nn12 | 50µM* | ? | 11µM* | ? | -17% | 79µM* | 67* | 85*
Cc1ccc(-n2c(-c3ccccc3)n[nH]c2=S)cc1 | ? | -4% | 9% | -6% | 1% | -19% | / | /
COc1ccc(N2CCN(C(=O)CSc3ncn[nH]3)CC2)cc1 | -5% | -8% | / | 5% | 1% | -13% | / | /
COc1ccc(Br)c(C(=O)Nc2cccc(S(=O)(=O)N3CCOCC3)c2)c1 | 0% | -5% | / | 23% | -1% | -12% | / | /
Cn1cnnc1SCC(=O)Nc1sc2c(c1C(N)=O)CCC2 | ? | ? | 14µM* | ? | -32% | 22µM* | 67* | 43*
CCN(CC)CCCNc1nc2ccccc2c2[nH]c3ccc(OC)cc3c12 | 18µM* | 18µM* | / | / | -1% | 10µM* | 3* | 30* | Pol kappa inh-2=3.4*
O=C(O)/C(=C\c1cccc(C(F)(F)F)c1)c1ccc(S(=O)(=O)N2CCCC2)s1 | ? | -16% | / | 39% | 0% | ? | / | /
O=C(O)c1ccc(N/N=C/C=C/c2ccc([N+](=O)[O-])o2)cc1 | 8.9µM* | 79µM* | 3.2µM* | 11µM* | 130% | 22µM* | 38* | 27* | TbPGK inh=16µM*
COc1ccc(-c2csc(NC(=O)c3ccccc3NS(=O)(=O)c3ccc(F)c(F)c3)n2)cc1 | ? | ? | ? | ? | -15% | ? | ? | ? | GALK inh confirm=38µM*;Redox cycling=5%;HEK293 tox=4µM*;Pol kappa inh-2=?
Cc1ccc(NC(=O)C2CC(=O)N(C(C)C)C2)cc1Cl (stereo unspecified) | 13% | -3% | -5% | 3% | -2% | -6% | / | /
CCCCN(C(=O)c1cccc(-n2cccc2)c1)c1c(N)n(CCC)c(=O)[nH]c1=O | 14µM* | ? | / | -89% | 156% | 16µM* | 30* | 38*
COc1cccc(-n2c(SCc3cc(=O)oc4cc(O)c(O)cc34)nc3ccccc3c2=O)c1 | 7.9µM* | 32µM* | 3.2µM* | 10µM* | 6% | 3.2µM* | 7.5* | 12*
O=C1/C(=C\c2cc(Cl)c(O)c(Cl)c2)SC(=S)N1Cc1ccccc1 | 10µM* | -28% | ? | ? | 1% | 50µM* | 84* | / | GALK inh confirm=27µM*;Redox cycling=5%;HEK293 tox=?
O=C(O)c1ccccc1NS(=O)(=O)c1ccc(N/N=C/c2ccc(O)c(O)c2)c([N+](=O)[O-])c1 | 7.9µM* | 32µM* | / | / | -9% | 2.5µM* | 27* | 30* | TbPGK inh=10µM*;Pol kappa inh-2=17*
Cc1ccc(/C=N/NC(=O)c2c(C)nc3ccc(Br)cn23)cc1 | 11% | -4% | 32% | 27% | 0% | -17% | / | /
CCOC(=O)c1sc(NC(=O)c2ccc3nc[nH]c3c2)nc1C | ? | -25% | ? | -21% | 0% | ? | / | ?
O=C(O)c1ccc(S(=O)(=O)c2ccc3c(c2)C(=O)N(c2ccc(O)cc2)C3=O)cc1 | 62% | -6% | -1% | -5% | -27% | 3% | / | /
CCc1cc(N2CCOCC2)cc2c1[nH]c1ccccc12 | -8% | -8% | 12% | -7% | 45% | -14% | / | /
COC(=O)c1cc(O)cc(OC)c1Oc1cc(C)cc(O)c1C(=O)O | 13µM* | 11µM* | 3.2µM* | 0.63µM* | 11µM* | 3.5µM* | 13* | 12* | TbPGK inh=1µM*

Assay outcomes: PubChem, National Center for Advancing Translational Sciences (NCATS)
